{"source": "PubChem BioAssay (NCATS)", "note": "Values joined by “and” are separate entries in the source; they are usually repeats but may differ in a detail not shown here. Equal entries are not always repeated. Inconclusive results are not listed. Values without a mark were called inactive. Active and inactive are the calls of the source. Calls follow the shape of the dose curve; as a rule, active = well fitted cell-killing curve with a large enough effect; inconclusive = small, poorly fitted or top-dose-only effect; inactive = flat fitted curve, though single readings scatter. Potency is read from the fitted curve at half-maximal effect.", "data": [{"test": "Cell Viability - LYMP2-002 (AID 977);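 as to activity change, negative = cytotoxic: plate controls were DMSO only for no effect and 92 µM tetraoctylammonium bromide for full effect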", "conditions": "LYMP2-002 lymphoblastoid cell viability, qHTS; series mostly up to 92.2 µM; activity change, negative = cytotoxic: at the top concentration", "how_it_was_run": "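Cytotoxicity is scored as concentration-dependent loss of cellular ATP in a human lymphoblastoid line after 24 hr compound treatment at 37 C. AC50 is obtained by modelling concentration-response data with the Hill equation.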", "units": {"activity change, negative = cytotoxic": "%"}, "values": [{"smiles": "Oc1ccc(Cl)cc1Cc1ccccc1", "activity change, negative = cytotoxic": -23.5}, {"smiles": "CNCC(O)c1ccc(O)cc1", "note": "(stereo unspecified)", "activity change, negative = cytotoxic": 4.32}, {"smiles": "NCC(O)c1ccc(O)cc1", "note": "(stereo unspecified)", "activity change, negative = cytotoxic": 7.72}, {"smiles": "CC(COc1ccccc1)N(CCCl)Cc1ccccc1", "note": "(stereo unspecified)", "Potency": "50.1 µM (active)"}, {"smiles": "CCCC(C)(COC(N)=O)COC(=O)NC(C)C", "note": "(stereo unspecified)", "activity change, negative = cytotoxic": -10.1}, {"smiles": "OCCOc1ccccc1", "activity change, negative = cytotoxic": -11}, {"smiles": "CCOP(=S)(OCC)Oc1cc(C)nc(C(C)C)n1", "activity change, negative = cytotoxic": -18.5}, {"smiles": "CC(=O)Oc1ccccc1C(=O)Nc1ncc([N+](=O)[O-])s1", "Potency": "31.6 µM (active)"}, {"smiles": "c1ccc2c(c1)Nc1ccccc1S2", "activity change, negative = cytotoxic": 7.08}, {"smiles": "Oc1cccc2cccnc12", "Potency": "25.1 µM (active) and 15.8 µM (active)"}, {"smiles": "Oc1ccccc1-c1ccccc1", "activity change, negative = cytotoxic": 1.32}, {"smiles": "N[C@@H](Cc1ccc(N(CCCl)CCCl)cc1)C(=O)O", "Potency": "39.8 µM (active)"}]}, {"test": "Cell Viability - LYMP2-006 (AID 978); also: nearly all actives have a fitted effect of over 60% in size; as to activity change, negative = cytotoxicity: % is scaled to controls: 0 for no effect and ±100 for the full control effect", "conditions": "LYMP2-006 lymphoblastoid cell viability, qHTS; series mostly up to 92.2 µM; activity change, negative = cytotoxicity: at the top concentration", "how_it_was_run": "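qHTS, 1536-well; 2500 cells/well, 5 hr 37 C; cpd 24 hr 37 C; CellTiter-Glo 30 min RT; luminescence. Tetraoctylammonium bromide pos. ctrl. AC50 via Hill eqn.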", "units": {"activity change, negative = cytotoxicity": "%"}, "values": [{"smiles": "Oc1ccc(Cl)cc1Cc1ccccc1", "activity change, negative = cytotoxicity": 0.192}, {"smiles": "CNCC(O)c1ccc(O)cc1", "note": "(stereo unspecified)", "activity change, negative = cytotoxicity": 3.65}, {"smiles": "NCC(O)c1ccc(O)cc1", "note": "(stereo unspecified)", "activity change, negative = cytotoxicity": -1.18}, {"smiles": "CC(COc1ccccc1)N(CCCl)Cc1ccccc1", "note": "(stereo unspecified)", "Potency": "50.1 µM (active)"}, {"smiles": "CCCC(C)(COC(N)=O)COC(=O)NC(C)C", "note": "(stereo unspecified)", "activity change, negative = cytotoxicity": 1.23}, {"smiles": "OCCOc1ccccc1", "activity change, negative = cytotoxicity": -4.59}, {"smiles": "CCOP(=S)(OCC)Oc1cc(C)nc(C(C)C)n1", "activity change, negative = cytotoxicity": -18.5}, {"smiles": "c1ccc2c(c1)Nc1ccccc1S2", "activity change, negative = cytotoxicity": -2.46}, {"smiles": "Oc1cccc2cccnc12", "Potency": "25.1 µM (active) and 15.8 µM (active)"}, {"smiles": "Oc1ccccc1-c1ccccc1", "activity change, negative = cytotoxicity": 6.13}, {"smiles": "N[C@@H](Cc1ccc(N(CCCl)CCCl)cc1)C(=O)O", "Potency": "39.8 µM (active)"}]}, {"test": "Cell Viability - LYMP2-007 (AID 979);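 also: cells exposed to compound for 24 h before reading; nearly all actives have a fitted effect of over 60% in size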;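 as to activity change, negative = cytotoxicity: 0% = DMSO only and the negative end = 92 µM tetraoctylammonium bromide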", "conditions": "LYMP2-007 lymphoblastoid cell viability; series mostly up to 92.2 µM; activity change, negative = cytotoxicity: at the top concentration", "how_it_was_run": "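Luminescent ATP signal (CellTiter-Glo) serves as the viability read-out after 24 hr compound treatment of lymphoblastoid cells in complete medium at 37 C. Concentration-response data were fitted to the Hill equation to give AC50 values.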", "units": {"activity change, negative = cytotoxicity": "%"}, "values": [{"smiles": "Oc1ccc(Cl)cc1Cc1ccccc1", "activity change, negative = cytotoxicity": 1.11}, {"smiles": "CNCC(O)c1ccc(O)cc1", "note": "(stereo unspecified)", "activity change, negative = cytotoxicity": 1.14}, {"smiles": "NCC(O)c1ccc(O)cc1", "note": "(stereo unspecified)", "activity change, negative = cytotoxicity": -0.46}, {"smiles": "Clc1ccc(COC(Cn2ccnc2)c2ccc(Cl)cc2Cl)cc1", "note": "(stereo unspecified)", "Potency": "50.1 µM (active)"}, {"smiles": "CC(COc1ccccc1)N(CCCl)Cc1ccccc1", "note": "(stereo unspecified)", "Potency": "39.8 µM (active)"}, {"smiles": "CCCC(C)(COC(N)=O)COC(=O)NC(C)C", "note": "(stereo unspecified)", "activity change, negative = cytotoxicity": 0.0499}, {"smiles": "OCCOc1ccccc1", "activity change, negative = cytotoxicity": -12}, {"smiles": "CCOP(=S)(OCC)Oc1cc(C)nc(C(C)C)n1", "activity change, negative = cytotoxicity": -0.64}, {"smiles": "c1ccc2c(c1)Nc1ccccc1S2", "activity change, negative = cytotoxicity": -8.12}, {"smiles": "Oc1cccc2cccnc12", "Potency": "15.8 µM (active)"}, {"smiles": "Oc1ccccc1-c1ccccc1", "activity change, negative = cytotoxicity": -24.7}, {"smiles": "N[C@@H](Cc1ccc(N(CCCl)CCCl)cc1)C(=O)O", "Potency": "25.1 µM (active)"}]}, {"test": "Cell Viability - LYMP2-008 (AID 980); also: nearly all actives have a fitted effect of over 60% in size; as to activity change, negative = cytotoxicity: % is scaled to controls: 0 for no effect and ±100 for the full control effect", "conditions": "LYMP2-008 lymphoblastoid cell viability, qHTS; series mostly up to 92.2 µM; activity change, negative = cytotoxicity: at the top concentration", "how_it_was_run": "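qHTS, human lymphoblastoid line, 2500 cells/well; 5 hr preincubation, 24 hr compound, 37 C. CellTiter-Glo ATP luminescence. AC50 via Hill equation. Tetraoctylammonium bromide positive control.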", "units": {"activity change, negative = cytotoxicity": "%"}, "values": [{"smiles": "Oc1ccc(Cl)cc1Cc1ccccc1", "activity change, negative = cytotoxicity": -1.97}, {"smiles": "CNCC(O)c1ccc(O)cc1", "note": "(stereo unspecified)", "activity change, negative = cytotoxicity": -1.07}, {"smiles": "NCC(O)c1ccc(O)cc1", "note": "(stereo unspecified)", "activity change, negative = cytotoxicity": -6.17}, {"smiles": "Clc1ccc(COC(Cn2ccnc2)c2ccc(Cl)cc2Cl)cc1", "note": "(stereo unspecified)", "Potency": "50.1 µM (active)"}, {"smiles": "CC(COc1ccccc1)N(CCCl)Cc1ccccc1", "note": "(stereo unspecified)", "Potency": "39.8 µM (active)"}, {"smiles": "CCCC(C)(COC(N)=O)COC(=O)NC(C)C", "note": "(stereo unspecified)", "activity change, negative = cytotoxicity": 0.956}, {"smiles": "OCCOc1ccccc1", "activity change, negative = cytotoxicity": -1.97}, {"smiles": "CCOP(=S)(OCC)Oc1cc(C)nc(C(C)C)n1", "activity change, negative = cytotoxicity": -10.2}, {"smiles": "CC(=O)Oc1ccccc1C(=O)Nc1ncc([N+](=O)[O-])s1", "Potency": "31.6 µM (active)"}, {"smiles": "c1ccc2c(c1)Nc1ccccc1S2", "activity change, negative = cytotoxicity": -1.59}, {"smiles": "Oc1cccc2cccnc12", "Potency": "15.8 µM (active) and 12.6 µM (active)"}, {"smiles": "Oc1ccccc1-c1ccccc1", "activity change, negative = cytotoxicity": -6.29}, {"smiles": "N[C@@H](Cc1ccc(N(CCCl)CCCl)cc1)C(=O)O", "Potency": "31.6 µM (active)"}]}, {"test": "Cell Viability - LYMP2-010 (AID 981); also: nearly all actives have a fitted effect of over 55% in size; as to activity, negative = cytotoxicity: % is scaled to controls: 0 for no effect and ±100 for the full control effect", "conditions": "LYMP2-010 lymphoblastoid cell viability, qHTS; series mostly up to 92.2 µM; activity, negative = cytotoxicity: at the top concentration", "how_it_was_run": "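Luminescent ATP signal (CellTiter-Glo) served as the viability read-out. Cells of the human lymphoblastoid line were treated with compound over a concentration range for 24 hours at 37 C, and AC50 values came from Hill-equation modeling.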", "units": {"activity, negative = cytotoxicity": "%"}, "values": [{"smiles": "Oc1ccc(Cl)cc1Cc1ccccc1", "activity, negative = cytotoxicity": -16.4}, {"smiles": "CNCC(O)c1ccc(O)cc1", "note": "(stereo unspecified)", "activity, negative = cytotoxicity": -12.2}, {"smiles": "NCC(O)c1ccc(O)cc1", "note": "(stereo unspecified)", "activity, negative = cytotoxicity": -11}, {"smiles": "CCCC(C)(COC(N)=O)COC(=O)NC(C)C", "note": "(stereo unspecified)", "activity, negative = cytotoxicity": -19.6}, {"smiles": "OCCOc1ccccc1", "activity, negative = cytotoxicity": -5}, {"smiles": "CCOP(=S)(OCC)Oc1cc(C)nc(C(C)C)n1", "activity, negative = cytotoxicity": -9.98}, {"smiles": "CC(=O)Oc1ccccc1C(=O)Nc1ncc([N+](=O)[O-])s1", "Potency": "39.8 µM (active)"}, {"smiles": "c1ccc2c(c1)Nc1ccccc1S2", "activity, negative = cytotoxicity": -0.24}, {"smiles": "Oc1cccc2cccnc12", "Potency": "12.6 µM (active) and 10 µM (active)"}, {"smiles": "C[C@]12C/C(=C/O)C(=O)C[C@@H]1CC[C@@H]1[C@@H]2CC[C@@]2(C)[C@H]1CC[C@]2(C)O", "Potency": "50.1 µM (active)"}, {"smiles": "Oc1ccccc1-c1ccccc1", "activity, negative = cytotoxicity": -15.9}, {"smiles": "N[C@@H](Cc1ccc(N(CCCl)CCCl)cc1)C(=O)O", "Potency": "31.6 µM (active)"}]}, {"test": "Cell Viability - LYMP2-012 (AID 982);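 also: cellular ATP by luciferase luminescence where a drop means cytotoxicity; cells exposed to compound for one day before reading; nearly all actives have a fitted effect of over 55% in size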;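 as to activity change, negative = cytotoxicity: 0% = DMSO only and full loss = 92 µM tetraoctylammonium bromide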", "conditions": "LYMP2-012 lymphoblastoid cell viability qHTS; series mostly up to 92.2 µM; activity change, negative = cytotoxicity: at the top concentration", "units": {"activity change, negative = cytotoxicity": "%"}, "values": [{"smiles": "Oc1ccc(Cl)cc1Cc1ccccc1", "activity change, negative = cytotoxicity": -1.78}, {"smiles": "CNCC(O)c1ccc(O)cc1", "note": "(stereo unspecified)", "activity change, negative = cytotoxicity": 3.74}, {"smiles": "NCC(O)c1ccc(O)cc1", "note": "(stereo unspecified)", "activity change, negative = cytotoxicity": -2.55}, {"smiles": "CCCC(C)(COC(N)=O)COC(=O)NC(C)C", "note": "(stereo unspecified)", "activity change, negative = cytotoxicity": 0.994}, {"smiles": "OCCOc1ccccc1", "activity change, negative = cytotoxicity": -6.08}, {"smiles": "CCOP(=S)(OCC)Oc1cc(C)nc(C(C)C)n1", "activity change, negative = cytotoxicity": -2.07}, {"smiles": "CC(=O)Oc1ccccc1C(=O)Nc1ncc([N+](=O)[O-])s1", "Potency": "39.8 µM (active)"}, {"smiles": "c1ccc2c(c1)Nc1ccccc1S2", "activity change, negative = cytotoxicity": -5.94}, {"smiles": "Oc1cccc2cccnc12", "Potency": "15.8 µM (active) and 10 µM (active)"}, {"smiles": "Oc1ccccc1-c1ccccc1", "activity change, negative = cytotoxicity": 15.7}, {"smiles": "N[C@@H](Cc1ccc(N(CCCl)CCCl)cc1)C(=O)O", "Potency": "31.6 µM (active)"}]}, {"test": "Cell Viability - LYMP2-014 (AID 983); also: nearly all actives have a fitted effect of over 50% in size;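 as to activity change, negative = cytotoxicity: plate controls were DMSO only for no effect and 92 µM tetraoctylammonium bromide for full effect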", "conditions": "LYMP2-014 lymphoblastoid cells, viability qHTS; series mostly up to 92.2 µM; activity change, negative = cytotoxicity: at the top concentration", "how_it_was_run": "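Luminescent ATP signal (CellTiter-Glo, 30 min at room temperature) serves as the viability read-out after 24 hr compound exposure at 37 C. Cells were seeded at 2500 per well and settled 5 hr beforehand.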", "units": {"activity change, negative = cytotoxicity": "%"}, "values": [{"smiles": "Oc1ccc(Cl)cc1Cc1ccccc1", "activity change, negative = cytotoxicity": -3.03}, {"smiles": "CNCC(O)c1ccc(O)cc1", "note": "(stereo unspecified)", "activity change, negative = cytotoxicity": -4.04}, {"smiles": "NCC(O)c1ccc(O)cc1", "note": "(stereo unspecified)", "activity change, negative = cytotoxicity": 2.35}, {"smiles": "CCCC(C)(COC(N)=O)COC(=O)NC(C)C", "note": "(stereo unspecified)", "activity change, negative = cytotoxicity": -4.74}, {"smiles": "OCCOc1ccccc1", "activity change, negative = cytotoxicity": -10.7}, {"smiles": "CCOP(=S)(OCC)Oc1cc(C)nc(C(C)C)n1", "activity change, negative = cytotoxicity": 2.76}, {"smiles": "c1ccc2c(c1)Nc1ccccc1S2", "activity change, negative = cytotoxicity": -0.934}, {"smiles": "Oc1cccc2cccnc12", "Potency": "15.8 µM (active) and 12.6 µM (active)"}, {"smiles": "Oc1ccccc1-c1ccccc1", "activity change, negative = cytotoxicity": -1.9}, {"smiles": "N[C@@H](Cc1ccc(N(CCCl)CCCl)cc1)C(=O)O", "Potency": "31.6 µM (active)"}]}]}
